# Test results as given in publication PMC5540273 (PLoS ONE, 2017).
# Values joined by “and” are separate entries in the source; they are usually repeats but may differ in a detail not shown here. Identical values can stand only once. Like-named read-outs stand apart in the source and are kept apart here.
# Key:
# DAPK1 = settings: concentration: 1 μM, replicates: in singlicate, n = 1
# DAPK2 = settings: concentration: 1 μM, replicates: in singlicate, n = 1
# DAPK3 = settings: concentration: 1 μM, replicates: in singlicate, n = 1
# DCAMKL1 = tested on: T1, DCAMKL1; settings: concentration: 1 μM, replicates: in singlicate, n = 1
# T1 construct: gene DCLK1
# DCAMKL2 = tested on: T2, DCAMKL2; settings: concentration: 1 μM, replicates: in singlicate, n = 1
# T2 construct: gene DCLK2
# DCAMKL3 = tested on: T3, DCAMKL3; settings: concentration: 1 μM, replicates: in singlicate, n = 1
# T3 construct: gene DCLK3
# DDR1 = settings: concentration: 1 μM, replicates: in singlicate; n = 1
# DDR2 = settings: concentration: 1 μM, replicates: in singlicate, n = 1
# DLK = tested on: T4, DLK; settings: concentration: 1 μM, replicates: in singlicate, n = 1
# T4 construct: gene MAP3K12
# DMPK2 = tested on: T5, DMPK2; settings: concentration: 1 μM, replicates: in singlicate, n = 1
# T5 construct: gene CDC42BPG
# DMPK = settings: concentration: 1 μM, replicates: in singlicate, n = 1
# DRAK1 = tested on: T6, DRAK1; settings: concentration: 1 μM, replicates: in singlicate, n = 1
# T6 construct: gene STK17A
# DRAK2 = tested on: T7, DRAK2; settings: concentration: 1 μM, replicates: in singlicate, n = 1
# T7 construct: gene STK17B
# DYRK1A = settings: concentration: 1 μM, replicates: in singlicate, n = 1
# DYRK1B = settings: concentration: 1 μM, replicates: in singlicate, n = 1
# DYRK2 = settings: concentration: 1 μM, replicates: in singlicate, n = 1
# EGFR = settings: concentration: 1 μM, replicates: in singlicate, n = 1
# EIF2AK1 = settings: concentration: 1 μM, replicates: in singlicate, n = 1
# EPHA1 = settings: concentration: 1 μM, replicates: in singlicate, n = 1
# EPHA2 = settings: concentration: 1 μM, replicates: in singlicate; n = 1
# 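Also: KINOMEscan kinase panel screen.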
smiles,measurement,setting,value
NS(=O)(=O)CCc1cccc(Nc2nccc(-c3c(-c4cccc(NC(=O)c5c(F)cccc5F)c4)nn4ccccc34)n2)c1 [GSK336735],%Inh,DAPK1,0%
same,%Inh,DAPK2,0%
same,%Inh,DAPK3,0%
same,%Inh,DCAMKL1,13%
same,%Inh,DCAMKL2,23%
same,%Inh,DCAMKL3,15%
same,%Inh,DDR1,100%
same,%Inh,DDR2,94.9%
same,%Inh,DLK,59%
same,%Inh,DMPK2,100%
same,%Inh,DMPK,11%
same,%Inh,DRAK1,4%
same,%Inh,DRAK2,12%
same,%Inh,DYRK1A,20%
same,%Inh,DYRK1B,0%
same,%Inh,DYRK2,12%
same,%Inh,EGFR,100%
same,%Inh,EIF2AK1,0%
same,%Inh,EPHA1,69%
same,%Inh,EPHA2,71%
NCCNS(=O)(=O)c1ccc(-c2ccnc3[nH]ccc23)cc1 [GSK977617],%Inh,DAPK1; 1 µM,94% and 90.7%
same,%Inh,DAPK2; 1 µM,91.4% and 86%
same,%Inh,DAPK3; 1 µM,98.5% and 97.6%
same,%Inh,DCAMKL1; 1 µM,50% and 52%
same,%Inh,DCAMKL2; 1 µM,34% and 28%
same,%Inh,DCAMKL3; 1 µM,58% and 39%
same,%Inh,DDR1,0%
same,%Inh,DDR2; 1 µM,12% and 8%
same,%Inh,DLK; 1 µM,48% and 40%
same,%Inh,DMPK2; 1 µM,78% and 71%
same,%Inh,DMPK; 1 µM,98.6% and 96.7%
same,%Inh,DRAK1; 1 µM,98.5% and 96.6%
same,%Inh,DRAK2; 1 µM,77% and 60%
same,%Inh,DYRK1A; 1 µM,89% and 84%
same,%Inh,DYRK1B; 1 µM,85% and 61%
same,%Inh,DYRK2; 1 µM,86% and 72%
same,%Inh,EGFR; 1 µM,22% and 15%
same,%Inh,EIF2AK1; 1 µM,11% and 0%
same,%Inh,EPHA1; 1 µM,54% and 38%
same,%Inh,EPHA2,0%
Cc1cccc(Cn2ccn3c(=O)cc(N4CCOCC4)nc23)c1 [GSK2297542],%Inh,DAPK1,9%
same,%Inh,DAPK2,5%
same,%Inh,DAPK3,0%
same,%Inh,DCAMKL1,21%
same,%Inh,DCAMKL2,14%
same,%Inh,DCAMKL3,28%
same,%Inh,DDR1,0%
same,%Inh,DDR2,6%
same,%Inh,DLK,49%
same,%Inh,DMPK2,16%
same,%Inh,DMPK,3%
same,%Inh,DRAK1,1%
same,%Inh,DRAK2,0%
same,%Inh,DYRK1A,24%
same,%Inh,DYRK1B,17%
same,%Inh,DYRK2,12%
same,%Inh,EGFR,22%
same,%Inh,EIF2AK1,11%
same,%Inh,EPHA1,16%
same,%Inh,EPHA2,15%
CNc1ncnc2[nH]ncc12 [SKF-18355],%Inh,DAPK1,7%
same,%Inh,DAPK2,0%
same,%Inh,DAPK3,0%
same,%Inh,DCAMKL1,33%
same,%Inh,DCAMKL2,15%
same,%Inh,DCAMKL3,0%
same,%Inh,DDR1,0%
same,%Inh,DDR2,64%
same,%Inh,DLK,11%
same,%Inh,DMPK2,0%
same,%Inh,DMPK,0%
same,%Inh,DRAK1,10%
same,%Inh,DRAK2,0%
same,%Inh,DYRK1A,0%
same,%Inh,DYRK1B,0%
same,%Inh,DYRK2,37%
same,%Inh,EGFR,0%
same,%Inh,EIF2AK1,0%
same,%Inh,EPHA1,0%
same,%Inh,EPHA2,0%
Cc1c2ccc(N(C)c3ccnc(Nc4cccc(S(N)(=O)=O)c4)n3)cc2nn1Cc1ccccc1.Cl.Cl [GW787226],%Inh,DAPK1,0%
same,%Inh,DAPK2,1%
same,%Inh,DAPK3,0%
same,%Inh,DCAMKL1,24%
same,%Inh,DCAMKL2,0%
same,%Inh,DCAMKL3,0%
same,%Inh,DDR1,97.7%
same,%Inh,DDR2,96.8%
same,%Inh,DLK,0%
same,%Inh,DMPK2,0%
same,%Inh,DMPK,8%
same,%Inh,DRAK1,3%
same,%Inh,DRAK2,16%
same,%Inh,DYRK1A,0%
same,%Inh,DYRK1B,0%
same,%Inh,DYRK2,0%
same,%Inh,EGFR,5%
same,%Inh,EIF2AK1,0%
same,%Inh,EPHA1,21%
same,%Inh,EPHA2,4%
O=C(NCCNc1ccnc(Nc2ccc(F)cc2)n1)Nc1ccccc1F [GSK1379880],%Inh,DAPK1,0%
same,%Inh,DAPK2,0%
same,%Inh,DAPK3,9%
same,%Inh,DCAMKL1,19%
same,%Inh,DCAMKL2,0%
same,%Inh,DCAMKL3,24%
same,%Inh,DDR1,29%
same,%Inh,DDR2,18%
same,%Inh,DLK,0%
same,%Inh,DMPK2,0%
same,%Inh,DMPK,0%
same,%Inh,DRAK1,0%
same,%Inh,DRAK2,0%
same,%Inh,DYRK1A,15%
same,%Inh,DYRK1B,6%
same,%Inh,DYRK2,12%
same,%Inh,EGFR,22%
same,%Inh,EIF2AK1,0%
same,%Inh,EPHA1,19%
same,%Inh,EPHA2,0%
COC(=O)Nc1nc2cc(Oc3ccc(NC(=O)Nc4cc(F)ccc4F)cc3)ccc2[nH]1.Cl [GW701424],%Inh,DAPK1,0%
same,%Inh,DAPK2,0%
same,%Inh,DAPK3,8%
same,%Inh,DCAMKL1,11%
same,%Inh,DCAMKL2,0%
same,%Inh,DCAMKL3,17%
same,%Inh,DDR1,100%
same,%Inh,DDR2,99.2%
same,%Inh,DLK,0%
same,%Inh,DMPK2,1%
same,%Inh,DMPK,0%
same,%Inh,DRAK1,2%
same,%Inh,DRAK2,0%
same,%Inh,DYRK1A,5%
same,%Inh,DYRK1B,6%
same,%Inh,DYRK2,0%
same,%Inh,EGFR,35%
same,%Inh,EIF2AK1,0%
same,%Inh,EPHA1,11%
same,%Inh,EPHA2,63%
O=C1Cc2cc(Nc3nc(NCc4cccc(S(=O)(=O)C(F)(F)F)c4)ncc3C(F)(F)F)ccc2N1,%Inh,DAPK1,0%
same,%Inh,DAPK2,0%
same,%Inh,DAPK3,0%
same,%Inh,DCAMKL1,15%
same,%Inh,DCAMKL2,0%
same,%Inh,DCAMKL3,12%
same,%Inh,DDR1,0%
same,%Inh,DDR2,11%
same,%Inh,DLK,33%
same,%Inh,DMPK2,19%
same,%Inh,DMPK,5%
same,%Inh,DRAK1,6%
same,%Inh,DRAK2,0%
same,%Inh,DYRK1A,13%
same,%Inh,DYRK1B,26%
same,%Inh,DYRK2,0%
same,%Inh,EGFR,0%
same,%Inh,EIF2AK1,0%
same,%Inh,EPHA1,19%
same,%Inh,EPHA2,3%
COc1cc2ncn(-c3cc(OCc4sccc4Cl)c(C(N)=O)s3)c2cc1OC [GSK448459],%Inh,DAPK1,12%
same,%Inh,DAPK2,2%
same,%Inh,DAPK3,36%
same,%Inh,DCAMKL1,5%
same,%Inh,DCAMKL2,4%
same,%Inh,DCAMKL3,0%
same,%Inh,DDR1,0%
same,%Inh,DDR2,12%
same,%Inh,DLK,32%
same,%Inh,DMPK2,0%
same,%Inh,DMPK,0%
same,%Inh,DRAK1,0%
same,%Inh,DRAK2,0%
same,%Inh,DYRK1A,13%
same,%Inh,DYRK1B,0%
same,%Inh,DYRK2,26%
same,%Inh,EGFR,32%
same,%Inh,EIF2AK1,0%
same,%Inh,EPHA1,0%
same,%Inh,EPHA2,0%
